Screens (PubChem)
Only some compounds are listed: those with a hit (about 6.1% of all), similar ones and a draw of the others.
D1 antagonist: blocks dopamine activation of the human D1 receptor; HEK293 TREx D1 cells, calcium flux, dopamine EC80; stronger effect = lower value; activity change, negative = inhibition, % at 10 µM; actives 3.2% (n = 360,000); P21728; in the data active = activity change below about -30%
Target sequence (P21728 whole entry, looked up): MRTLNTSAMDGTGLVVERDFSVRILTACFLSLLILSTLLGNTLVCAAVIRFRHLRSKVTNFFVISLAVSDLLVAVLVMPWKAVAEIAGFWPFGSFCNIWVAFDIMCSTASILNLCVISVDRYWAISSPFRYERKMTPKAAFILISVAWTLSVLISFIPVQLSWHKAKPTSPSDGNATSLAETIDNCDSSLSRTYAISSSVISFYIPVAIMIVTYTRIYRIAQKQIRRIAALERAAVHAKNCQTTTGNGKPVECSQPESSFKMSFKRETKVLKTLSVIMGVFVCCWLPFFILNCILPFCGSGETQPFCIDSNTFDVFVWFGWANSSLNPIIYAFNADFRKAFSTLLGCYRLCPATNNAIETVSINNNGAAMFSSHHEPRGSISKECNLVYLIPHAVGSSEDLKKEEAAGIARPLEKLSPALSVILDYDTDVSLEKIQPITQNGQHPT
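After overnight tetracycline induction at 30 C, force-coupled D1 HEK293 cells took up a no-wash calcium dye at room temperature. Compounds were added and monitored 180 s, and the response to EC80 dopamine was then recorded.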
D1 PAM: potentiators of human D1 dopamine receptor; P21728; HEK293 TREx D1 cells, calcium flux, dopamine EC20 potentiation; potentiation, % at 10 µM; actives 0.036% (n = 360,000); AID 504651; in the data active = potentiation above about 30%
D1 ag: activates the human D1 dopamine receptor; actives 1% (n = 360,000); HEK293 T-REx D1 cells, calcium flux, agonist mode; activation, % at 2 µM; AID 504660; P21728; in the data active = activation above about 30%
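Agonism was scored from calcium flux recorded over 180 s (1 read/s) after pintool compound addition, following a 10-cycle baseline. Cells were inducible force-coupled HEK293 TREx D1, plated overnight at 30 C and loaded with no-wash calcium dye.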
ERG Ets-DNA blk: inhibitors of human ERG Ets domain-DNA interaction. P11308. Potency, µM (top dose mostly 76.9 µM), most hits filed as inhibitors. actives 0.028% (n = 370,000). AID 624246. fluorescence polarization, His-ERG Ets domain / labelled DNA; active = well fitted inhibition curve with a large enough effect in the polarisation, with a control signal flat; the % refers to the polarisation;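 note: polarization taken with two DNA probes labelled with fluorescein and Texas red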
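His-tagged ERG Ets domain (1 uM in the protein solution; 300mM KCl, 50mM Tris-HCl, 1mM EDTA, 1mM DTT, pH 7.5) received compound, then a probe mix of 5 nM fluorescein-DNA and 100nM Texas-615-DNA. Fluorescence polarization was read for both dyes.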
D3 ag: agonists of human D3 dopamine receptor. P35462. D3R DiscoveRx beta-arrestin cells, luminescence, 90 min. max activation, %. actives 0.58% (n = 410,000). AID 652048; in the data active = max activation above about 30%
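Agonist-mode cell screen: cells plated at 1500/well and incubated overnight at 37 °C, then exposed to library compounds for 90 min at 37 °C. Detection reagent was added for 30–60 min at room temperature, and luminescence was read.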
D3 antag: antagonists of human D3 dopamine receptor | P35462 | D3R cells, DiscoveRx beta-arrestin luminescence, antagonist mode; stronger effect = lower value | max response, negative = inhibition, % | actives 2.5% (n = 360,000) | AID 652054; in the data active = max response below about -50%
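Cells expressing the human receptor were seeded at 1500 cells/well, incubated overnight at 37 degrees C in 5% CO2, then exposed to library compounds with dopamine controls for 90 minutes at 37 degrees C before luminescent detection.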
A number is an active result.

Results for COc1ccccc1NC(=O)C/C(C)=N/NC(=O)c1ccccn1 ?
D1 antagonist: -38; D1 PAM: inactive; D1 ag: inactive; ERG Ets-DNA blk: inactive; D3 ag: inactive; D3 antag: inactive

How did CCOC(=O)[C@H]1[C@H]2COc3ccc(Cl)cc3[C@@H]2N2C(=O)CN(Cc3ccc(OC)cc3)C(=O)[C@@]12C do in these assays?
D1 PAM: inactive; D1 ag: inactive; ERG Ets-DNA blk: inactive; D3 ag: inactive; D3 antag: inactive

Results for COc1ccc(S(=O)(=O)Nc2ccccc2C(=O)NCc2cccnc2)cc1C ?
D1 antagonist: inactive; D1 ag: inactive; ERG Ets-DNA blk: inactive; D3 ag: inactive; D3 antag: inactive

What do the screens show for `COc1ccc2[nH]c(C(=O)N3CCNCC3)cc2c1OC`?
D1 antagonist: -41.3; D1 PAM: inactive; D1 ag: inactive; ERG Ets-DNA blk: inactive; D3 ag: inactive; D3 antag: inactive

How did CCCCNC(=O)C1(NC(=O)Nc2ccccc2)CCCCC1 do in these assays?
D1 antagonist: inactive; D1 PAM: inactive; D1 ag: inactive; ERG Ets-DNA blk: inactive; D3 ag: inactive; D3 antag: inactive

Results for CCn1c(SCC(=O)N(C)C2CCS(=O)(=O)C2)nnc1-c1ccccc1 (stereo not drawn) ?
D1 antagonist: -64; D1 PAM: inactive; D1 ag: inactive; ERG Ets-DNA blk: inactive; D3 ag: inactive; D3 antag: inactive

Results for COc1ccc(F)cc1C(=O)C1CCCN(Cc2cccn2-c2cccnc2)C1 (stereo not drawn) ?
D1 antagonist: inactive; D1 PAM: inactive; D1 ag: inactive; ERG Ets-DNA blk: inactive; D3 ag: inactive; D3 antag: -96

How did C=CCc1ccc(OCCCN2CCCC(C)C2)c(OC)c1 (stereo not drawn) do in these assays?
D1 antagonist: inactive; D1 PAM: inactive; D1 ag: inactive; ERG Ets-DNA blk: inactive; D3 ag: inactive; D3 antag: -79

What do the screens show for `O=C(OCc1ccc([N+](=O)[O-])cc1)C1CC(=O)N(c2ccccc2)C1` (stereo not drawn)?
D1 antagonist: inactive; D1 PAM: inactive; D1 ag: inactive; D3 ag: inactive; D3 antag: inactive

What do the screens show for `COCCNC(=O)CSc1nc2ccccc2c(=O)n1CC1CCCO1` (stereo not drawn)?
D1 antagonist: -76; D1 PAM: inactive; D1 ag: inactive; ERG Ets-DNA blk: inactive; D3 ag: inactive; D3 antag: inactive

What do the screens show for `CCc1ccc(NC(=O)C(C)OC(=O)c2ccc(NS(=O)(=O)c3ccc(C)c([N+](=O)[O-])c3)cc2)cc1` (stereo not drawn)?
D1 antagonist: inactive; D1 PAM: inactive; D1 ag: inactive; ERG Ets-DNA blk: inactive; D3 ag: inactive; D3 antag: -53

How did COc1cccc(-c2nnc(SCC(=O)Nc3cc(C)on3)o2)c1 do in these assays?
D1 antagonist: inactive; D1 PAM: inactive; D1 ag: inactive; ERG Ets-DNA blk: inactive; D3 ag: inactive; D3 antag: -65.3

How did O=C(NC1CCCCC1)c1cccc2c1C(=O)c1ccc(-c3ccc(OC(F)(F)F)cc3)cc1S2(=O)=O do in these assays?
ERG Ets-DNA blk: inactive; D3 ag: inactive; D3 antag: inactive

What do the screens show for `CC(=O)Nc1cccc(C(=O)N2CCN(Cc3ccccc3)CC2)c1`?
D1 antagonist: inactive; D1 PAM: inactive; D1 ag: inactive; ERG Ets-DNA blk: inactive; D3 ag: inactive; D3 antag: inactive

How did O=C(CCS(=O)(=O)c1cc2c3c(c1)CCN3C(=O)CC2)Nc1cccc(Br)c1 do in these assays?
D1 antagonist: inactive; D1 PAM: inactive; D1 ag: inactive; ERG Ets-DNA blk: inactive; D3 ag: inactive

What do the screens show for `COc1cccc(CNc2nc3ccccc3n2CCN2CCCCC2)c1`?
D1 antagonist: inactive; D1 PAM: inactive; D1 ag: inactive; ERG Ets-DNA blk: inactive; D3 ag: inactive; D3 antag: inconclusive

How did COc1cccc(CNC(=O)CN2CCC(c3nc4ccc(C)cc4[nH]3)CC2)c1 do in these assays?
D1 antagonist: -38; D1 PAM: inactive; D1 ag: inactive; ERG Ets-DNA blk: inactive; D3 ag: inactive; D3 antag: inactive
